A selection: hits, their analogues and other compounds. The true share with any hit is near 2.9%.
ADAM17 inh: inhibits human ADAM17 | inhibition, % at 6.95 µM | AID 720648 | recombinant ADAM17, EDANS/DABCYL FRET peptide cleavage | P78536 | hit rate 0.83% among 370,000;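 active = inhibition above the mean of compounds lying between control limits plus 3 SD, set per campaign, cut at about 8.5% in these data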;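 also: 0% = DMSO-only wells as the low control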
PLC-gamma1 inh: PLC-gamma1 (human) inhibition, primary screen; P19174; purified PLC-gamma1, fluorogenic substrate, fluorescence; inhibition, % at 12.2 µM; hit rate 0.84% among 370,000; AID 720700; in the data active = inhibition above about 9.5%
KLK7 zymogen act: activators of human kallikrein-7 zymogen. P49862. purified proKLK7, EDANS-DABCYL substrate fluorescence; 100% is mature enzyme control, 0% vehicle. activation, % at 7 µM. hit rate 0.9% among 370,000. AID 652039;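 active = activation above the mean of all tested compounds plus 3 SD, computed per campaign excluding outliers beyond control limits, cut at about 13% in these data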
ADAM10 inh: inhibits human ADAM10; recombinant ADAM10, EDANS/DABCYL FRET peptide cleavage, 3 h; inhibition, % at 7 µM; hit rate 0.62% among 370,000; AID 720582;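 active = inhibition above a per-campaign cutoff equal to the mean of compounds falling between control-based bounds plus 3 SD, cut at about 20% in these data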;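 also: 0% = DMSO wells while the 100% control is not disclosed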
Target sequence (O14672 214-748 limits assumed): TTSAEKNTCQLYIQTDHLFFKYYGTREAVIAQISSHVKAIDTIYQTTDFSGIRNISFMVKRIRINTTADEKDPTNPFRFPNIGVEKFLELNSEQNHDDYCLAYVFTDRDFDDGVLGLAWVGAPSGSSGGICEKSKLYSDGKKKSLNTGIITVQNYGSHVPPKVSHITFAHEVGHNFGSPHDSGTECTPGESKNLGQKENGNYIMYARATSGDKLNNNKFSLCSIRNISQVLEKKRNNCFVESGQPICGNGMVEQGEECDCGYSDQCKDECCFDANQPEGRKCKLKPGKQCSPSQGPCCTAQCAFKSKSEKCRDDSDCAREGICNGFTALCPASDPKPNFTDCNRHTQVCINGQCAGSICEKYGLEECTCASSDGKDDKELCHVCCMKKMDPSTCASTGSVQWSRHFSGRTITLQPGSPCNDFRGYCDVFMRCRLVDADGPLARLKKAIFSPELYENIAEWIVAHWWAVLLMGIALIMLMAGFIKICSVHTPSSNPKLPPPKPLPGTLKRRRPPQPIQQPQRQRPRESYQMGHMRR
PLC-beta3 inh: PLC-beta3 (human) inhibition, primary screen; AID 720704; Purified PLC-beta3, fluorogenic substrate, fluorescence; inhibition, % at 12.2 µM; hit rate 0.18% among 370,000; Q01970; in the data active = inhibition above about 11%;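 also: 0% = median of compound wells on plate and 100% = full blocker control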
ADAM10 confirm: confirmation of inhibitors of human ADAM10 | shares compounds with ADAM10 inh | ADAM10 QFRET peptide cleavage, EDANS fluorescence | inhibition, % at 6.95 µM | hit rate 1% among 2,100 | AID 743208;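 active = inhibition above about 20% chosen separately for each screening run, limit read from the data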;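 also: 0% = DMSO wells and 100% = marimastat wells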
ADAM17 ctr: counter-screen for ADAM10 exosite inhibitors: inhibitors of human ADAM17; ADAM17 QFRET peptide cleavage, EDANS fluorescence; hit rate 0.5% among 2,100; shares compounds with ADAM10 inh; inhibition, % at 6.95 µM; AID 743214;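 active = mean triplicate inhibition above the solvent-only control wells' mean plus 3 SD, cut at about 12% in these data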;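 also: 0% = DMSO wells and 100% = marimastat wells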
Active calls of the source: *; i = inactive; / = no result shown.

SMILES	ADAM17 inh	PLC-gamma1 inh	KLK7 zymogen act	ADAM10 inh	PLC-beta3 inh	ADAM10 confirm	ADAM17 ctr
CCCc1nc2cc(CC(=O)OC)ccc2o1	3	5	0	5	3	/	/
O=S(=O)(Nc1ccc(-c2nc3cccnc3s2)cc1)c1cccs1	i	-484	-3	i	i	/	/
COc1ccc(S(=O)(=O)N2CCN(CC(=O)N3CCc4ccccc4C3)CC2)cc1OC	-7	1	0	-1	-3	/	/
COc1ccc(OCCCC(=O)Nc2ccc(N3CCOCC3)cc2)cc1	-3	0	0	2	0	/	/
Cc1cc(C(=O)N/N=C/c2c(C)[nH]n(-c3ccccc3)c2=O)n[nH]1	-4	-1	0	-2	-6	/	/
Nc1ccn([C@H]2CS[C@@H](CO)O2)c(=O)n1	-5	-2	1	-6	0	/	/
COC(=O)[C@]12C[C@H](CC(=O)NCCCCc3ccccc3)C(=O)N(Cc3ccc4c(c3)OCO4)C1=C[C@H](C(C)C)O[C@@H]2C1CC1	6	3	0	21*	0	6	3
COc1ccc(C(=O)Nc2sc(C(=O)N(C)C)c(C)c2C#N)cc1[N+](=O)[O-]	1	2	0	3	5	/	/
CCOc1cccc(NC(=O)C2CC(=O)N(C)C(=Nc3cccc(F)c3)S2)c1 (stereo not given)	6	1	0	21*	5	4	1
Cc1cccc(NC(=O)c2ccc(S(=O)(=O)N3CCCC3)cc2)c1C	-2	2	0	6	5	/	/
COc1cccc(S(=O)(=O)Nc2ccc(C(O)(C(F)(F)F)C(F)(F)F)cc2)c1	3	6	-1	20*	-2	-2	0
CCN(CC)S(=O)(=O)c1ccc(NS(=O)(=O)c2ccc(F)cc2)cc1	-5	1	0	-3	-4	/	/
Cc1cc(C)c(C#N)c(SCc2ccccc2)n1	8	6	0	23*	4	1	1
C[C@@H]1CN([C@H](C)CO)C(=O)c2cc(NC(=O)Nc3ccccc3)ccc2O[C@@H](C)CCCCO[C@H]1CN(C)S(=O)(=O)c1ccc(F)cc1	8	0	/	20*	2	6	2
Cc1cccc(-c2noc(CNC(=O)c3ccc4c(c3)OCO4)n2)c1	2	-1	0	23*	-12	0	1
COC(=O)c1ccc(CSc2nc3ccccc3c(=O)n2-c2ccccc2)o1	4	4	0	20*	2	4	1
COc1cc(CCCN2CCNC[C@@H]2CC2CCCCC2)cc(OC)c1OC	0	3	0	5	2	/	/
S=C(Nc1ccc(Oc2ccccc2)cc1)N1CCN(c2ccccn2)CC1	5	0	0	22*	2	2	-1
CCCn1nc(NC(=O)C(C)(C)C)c2cc3cc(OC)ccc3nc21	-46	-282	1	-100	-374	/	/
C(=C\c1ccccc1)/C=N/Nc1nc2ccccc2s1	4	-99	-1	26*	-106	23*	8
Cc1c(C(=N)C(C#N)C#N)c(=N)oc2c1ccc1ccccc12	-39	-75	-3	-93	-104	/	/
CNC(=O)c1[nH]cnc1C(=O)Nc1ccccc1C	-8	2	0	-2	-3	/	/
CCOc1cccc(-c2cc(N3CCN(CCO)CC3)n3nccc3n2)c1	-73	-211	4	-289	-264	/	/
CCOc1ccc(C(=O)NC(C(=O)NCC2CCCO2)C(C)C)cc1 (stereo not given)	-5	-3	0	2	-9	/	/
CCOC(=O)c1c(C)n(-c2ccc(OC)cc2)c2c(C/C(C)=N/O)c(Br)c(OC)c(O)c12	3	1	0	6	4	/	/
SMILES	ADAM17 inh	PLC-gamma1 inh	KLK7 zymogen act	ADAM10 inh	PLC-beta3 inh	ADAM10 confirm	ADAM17 ctr
COc1ccccc1-c1csc(C(O)c2cccc(Cl)c2)n1 (stereo not given)	8	3	1	23*	4	6	2
CCOC(=O)c1cc(-c2ccccc2C)n(CC2CC(c3ccc(OC)cc3)=NO2)n1 (stereo not given)	8	6	0	23*	5	1	0
Cc1ccc(NC(=O)C(Cc2ccccc2)N2C(=O)C3C4CCC(C4)C3C2=O)cc1Cl (stereo not given)	1	2	1	2	-1	/	/
O=[N+]([O-])c1ccc(-c2cnc(SCc3ccccc3Cl)[nH]2)cc1	1	-36	0	20*	-54	5	2
CC(C)C(O)(c1ccccc1)C(CN1CCOCC1)c1ccccc1 (stereo not given)	0	2	1	5	-9	/	/
O=C(C1=C[C@H](c2csc3ccccc23)C[C@H](OCc2ccc(CO)cc2)O1)N1CCOCC1	-1	-4	1	89*	-3	1	0
O=C(c1ccc(C#Cc2ccccc2)o1)N1CCN(c2ccccn2)CC1	6	-16	0	22*	-17	4	1
CC(=O)Nc1ccc(-c2ccnc3c2CC(C)(C(=O)Nc2ccc(Cl)c(C(F)(F)F)c2)O3)cc1 (stereo not given)	5	0	1	20*	0	9	3
O=C(COC(=O)/C=C/c1ccc(OC(F)F)cc1)Nc1cccc(S(=O)(=O)N2CCCC2)c1	4	1	0	10	-6	/	/
CCCCC[C@@H](C)N1C[C@@H](COCc2ccccc2)Oc2cc(N3CC[C@@H](O)C3)ccc2S1(=O)=O	6	0	0	20*	0	6	3
Cc1cccc(CCNC(=O)CCc2nc(-c3ccccc3F)no2)c1	4	7	1	20*	3	1	1
NC(=O)[C@H]1CC2(CC(c3cccc(NC(=O)CC(c4ccccc4)c4ccccc4)c3)=NO2)CN1C(=O)c1ccccc1C(=O)c1ccccc1 (stereo not given in full)	9	0	0	20*	3	8	3
Cc1nn(C)c(C(=O)N/N=C/c2cccc(Oc3ccccc3)c2)c1Br	1	5	0	24*	-2	3	1
O=C(COC(=O)c1ccccc1Br)NCC1CCCCC1	0	-3	0	7	-1	/	/
CCNC(=S)Nc1scc(-c2ccccc2)c1C(=O)OCC	7	0	0	26*	3	2	1
Cc1ncc(C[n+]2csc(CCOC(=O)C34CC5CC(CC(C5)C3)C4)c2C)c(N)n1	-3	0	0	0	-4	/	/
CCn1c(SCC(=O)Nc2nc3ccccc3s2)nnc1-c1ccc(OC)cc1	1	3	0	20*	5	0	1
COc1ccc(Br)cc1/C=N/NC(=O)c1ccco1	-6	-1	0	-19	-2	/	/

Bioassay records deposited in PubChem BioAssay by The Scripps Research Institute Molecular Screening Center.
